{"source": "PubChem BioAssay AID493169", "about": "(National Center for Advancing Translational Sciences (NCATS), 2011)", "note": "Inconclusive results are not listed. A number with no mark means an inactive call. Active and inactive are the calls of the source. Calls come from the whole dose curve; as a rule, active = well fitted inhibition curve with a large enough effect; inconclusive = small, poorly fitted or top-dose-only effect; inactive = flat fitted curve, though single readings scatter. % is set by controls: 0 for no effect and ±100 for the full control effect; potency is the fitted concentration of half-maximal effect.", "data": [{"assay": "CHOP2 Reporter Counterscreen Assay for Inhibitors of Ubiquitin-specific Protease USP2a;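 note: activated enterokinase alone at 50 pM in a cell-free format rather than USP2a or CHOP2; nearly all actives have a fitted effect of over 55% in size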", "conditions": "purified enterokinase, fluorogenic substrate, 485/531 nm; series mostly up to 38.3 µM; activity change, negative = inhibition: at the top concentration", "in_short": "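Fluorescence (485/531 nm) read 10 min after adding 25nM reporter substrate to 50 pM activated EK preincubated 30 min RT with compound; Tris pH 8.0/CaCl2/CHAPS buffer. Data normalized to buffer-alone inhibition; concentration-response curves fitted.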", "units": {"activity change, negative = inhibition": "%"}, "values": [{"smiles": "CCn1nc(C(=O)N[C@@H](CCSC)c2nc3ccccc3[nH]2)c2ccccc2c1=O", "activity change, negative = inhibition": -2.42}, {"smiles": "CCOC(=O)c1[nH]c2ccc(OC)cc2c1NC(=O)CCN1CCC(C)CC1", "activity change, negative = inhibition": 4.08}, {"smiles": "O=C(N/N=C/c1ccc(-c2ccc(S(=O)(=O)Nc3ncccn3)cc2)o1)c1cc2ccccc2cc1O", "Potency": "3.98 µM (active)"}, {"smiles": "CCCOc1ccc(-c2nc(C#N)c(N3CCN(CC)CC3)o2)cc1", "activity change, negative = inhibition": -0.81}, {"smiles": "Cc1noc(NS(=O)(=O)c2ccc(N3CC(O)=C(c4ccccc4)C3=N)cc2)c1C", "activity change, negative = inhibition": 0.63}, {"smiles": "O=C(CCCN1C(=O)/C(=C\\c2ccco2)SC1=S)Nc1ccc(O)cc1C(=O)O", "Potency": "12.6 µM (active)"}, {"smiles": "C=CC[C@H](CC(=O)N(CCO)Cc1ccccc1)C(=O)N[C@H](C)COC(=O)[C@@H](CC=C)CC(=O)OC(C)(C)C", "activity change, negative = inhibition": 0.348}, {"smiles": "Cc1ccc(-c2c(C)n([O-])c3c([n+]2=O)CCC3)o1", "activity change, negative = inhibition": 3.46}, {"smiles": "CCOC(=O)C(C)Sc1nnc(Cn2c(=O)sc3ccccc32)n1-c1ccccc1", "note": "(stereo not given)", "activity change, negative = inhibition": -1.3}, {"smiles": "O=C(CCS(=O)(=O)c1ccc(Br)s1)NC1CCCC1", "activity change, negative = inhibition": 0.117}, {"smiles": "Cc1cc(N2CCC(C(=O)NC3CC3)CC2)nc(-c2ccccc2)n1", "activity change, negative = inhibition": -2.34}, {"smiles": "O=C1CCCC2=C1C(c1ccco1)Nc1ccc3ccccc3c12", "note": "(stereo not given)", "Potency": "7.94 µM (active)"}, {"smiles": "COc1cccc(NC(=O)c2ccccc2-c2nc(-c3cccc(C)c3)no2)c1", "activity change, negative = inhibition": -4.15}, {"smiles": "CC(=O)Nc1cc[n+](CC(=O)c2ccc(Cl)cc2)cc1", "activity change, negative = inhibition": -1.03}, {"smiles": "Cc1ccc(C)n1-c1cc(S(=O)(=O)N2CCOCC2)ccc1N1CCCC1", "activity change, negative = inhibition": 5.06}, {"smiles": "Cc1ccc2nc(NCCCNC(=O)c3cnccn3)c(C#N)cc2c1", "activity change, negative = inhibition": 1.61}, {"smiles": "CC1(C)CC(=O)C2=C(C1)NCN(CCCN1CCOCC1)C2", "activity change, negative = inhibition": 2.72}, {"smiles": "CCOC(=O)Nc1ccc(S(=O)(=O)Nc2cc(C)nc(C)n2)cc1", "activity change, negative = inhibition": 1.95}, {"smiles": "COc1ccc(-c2noc(CSc3nnc(Cc4ccccc4)n3-c3ccc(Cl)cc3)n2)cc1", "activity change, negative = inhibition": -4.97}, {"smiles": "Cc1cc(=O)oc(C)c1C(=O)NCCc1ccccc1", "activity change, negative = inhibition": 1.21}, {"smiles": "Cc1ccc(C=Nc2ccccc2C(N)=O)cc1", "activity change, negative = inhibition": 3.57}, {"smiles": "Nc1nc(NCCO)nc(NCC2CCCO2)c1[N+](=O)[O-]", "note": "(stereo not given)", "activity change, negative = inhibition": 2.32}, {"smiles": "COc1ccc(NC(=O)CSc2nc3sc(C)cc3c(=O)n2C)c(OC)c1", "activity change, negative = inhibition": -4.63}, {"smiles": "N#Cc1cccc(C(=O)N(CCc2ccccc2)Cc2cccs2)c1", "activity change, negative = inhibition": 1.74}, {"smiles": "Cc1ccc(S(=O)(=O)N2CCOCC2)cc1NC(=O)CN1C(=O)NC(C)(c2ccc(Cl)cc2Cl)C1=O", "note": "(stereo not given)", "activity change, negative = inhibition": -0.725}, {"smiles": "COc1ccccc1N1CCN(c2cc(C)nc3nc(C)nn23)CC1", "activity change, negative = inhibition": 2.05}, {"smiles": "CC(C)(C)[C@H]1COC(=O)[C@@H](Cc2ccc(F)cc2)C/C=C\\C[C@@H](CC(=O)N[C@H](CO)Cc2ccccc2)C(=O)N1", "activity change, negative = inhibition": -3.42}, {"smiles": "CCC1=[N+](CC(=O)c2ccc(Br)cc2)CCn2c(C)ccc21", "activity change, negative = inhibition": -22}, {"smiles": "CN(c1cccc(NC(=O)Nc2cccc(Cl)c2)c1)S(C)(=O)=O", "activity change, negative = inhibition": -0.746}, {"smiles": "Cc1cc(C)n(C(=O)c2cccc(S(=O)(=O)N3CCCC3)c2)n1", "activity change, negative = inhibition": 5.71}, {"smiles": "CCN=C1SC(C(=O)Nc2cccc(OCC)c2)CC(=O)N1CC", "note": "(stereo not given)", "activity change, negative = inhibition": 0.255}, {"smiles": "O=C(Nc1cccc(Cl)c1)Nc1nnc(CC2=CCCCC2)s1", "activity change, negative = inhibition": 2.28}, {"smiles": "Cc1ccc2oc(=O)c3cnn(CC(=O)NCCCOC(C)C)c3c2c1", "activity change, negative = inhibition": -0.662}, {"smiles": "CC(C)n1c(/C=C/[C@H](O)C[C@H](O)CC(=O)O)c(-c2ccc(F)cc2)c2ccccc21", "activity change, negative = inhibition": 5.52}, {"smiles": "Cc1ccccc1N=C1NC(=O)CS1", "activity change, negative = inhibition": 2.43}, {"smiles": "CCOC(=O)C(=O)Nc1nc(-c2ccc3c(c2)CCN3C(=O)C2CC2)c(C)s1", "activity change, negative = inhibition": -5.35}, {"smiles": "O=C(Nc1cccc(-c2nn[nH]n2)c1)c1ccc(Br)s1", "Potency": "3.98 µM (active)"}, {"smiles": "CCC(=O)c1ccc(OCC(=O)NC2CCN(Cc3ccccc3)CC2)cc1", "activity change, negative = inhibition": -0.493}, {"smiles": "O=C(N/N=C/C=C/c1ccccc1)c1ccncc1", "activity change, negative = inhibition": 6.48}, {"smiles": "O=C(NN=Cc1ccc(N2CCOCC2)s1)c1ccc([N+](=O)[O-])cc1", "activity change, negative = inhibition": -0.184}]}]}
